# Records with an inconclusive call do not appear. Entries that show only a call come without a potency. Activity calls are given as the source filed them. Calls follow the shape of the dose curve; as a rule, active = well fitted curve in the direction sought with a large enough effect; inconclusive = small, poorly fitted or top-dose-only effect, or another doubt; inactive = no such curve, though single readings can be large; an effect the other way counts as inactive or inconclusive.
# Tests used:
# [1] = test system: Zika virus NS2B-NS3 protease (linked construct); assay: Primary screen NINDS Rhodamine qHTS for Zika virus inhibitors (AID 1347160); also: potency is read from the fitted curve at half-maximal effect; nearly all actives have a fitted effect of over 55% in size
# In short: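 Rhodamine110-peptide cleavage (1.5 µM substrate) by 25 nM linked NS2B-NS3 enzyme at pH 8.0 (Tris, Tween 20), after 15 min RT preincubation with compounds; 15-min fluorescence change normalized to controls and Hill-fitted.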
# [2] = OV-KATE Cancer Cell Toxicity qHTS against the NCATS CANVASS Library (AID 1347345)
# In short: (§1)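 Viability read-out: CellTiter-Glo luminescence after 72 h compound exposure at 37 °C/5% CO2. Cells plated at 1000/well, 4 h pre-incubation; 11-point titration. Bortezomib served as control.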
# [3] = HPAF-II Cancer Cell Toxicity qHTS against the NCATS CANVASS Library (AID 1347346); also: series mostly up to about 38 µM; nearly all actives have a fitted effect of over 55% in size
# In short: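 First, HPAF-II cells are plated (1000 cells/well) and held 4 h at 37 degrees C. Next, compounds are pin-transferred as an 11-point series. After 72 h, CellTiter-Glo is added and luminescence measured.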
# [4] = UWB1.289 Cancer Cell Toxicity qHTS against the NCATS CANVASS Library (AID 1347347); also: series mostly up to about 38 µM; nearly all actives have a fitted effect of over 60% in size
# In short: as §1
# [5] = OV-SAHO Cancer Cell Toxicity qHTS against the NCATS CANVASS Library (AID 1347348); also: series mostly up to about 38 µM; nearly all actives have a fitted effect of over 55% in size
# In short: as §1
# [6] = Panc-1005 Cancer Cell Toxicity qHTS against the NCATS CANVASS Library (AID 1347349); also: series mostly up to about 38 µM; nearly all actives have a fitted effect of over 60% in size
# In short: as §1
# [7] = SW1088 Cancer Cell Toxicity qHTS against the NCATS CANVASS Library (AID 1347350); also: series mostly up to about 38 µM; nearly all actives have a fitted effect of over 75% in size
# In short: as §1
# [8] = U-118MG Cancer Cell Toxicity qHTS against the NCATS CANVASS Library (AID 1347351); also: series mostly up to about 38 µM
# In short: as §1
# [9] = COV-362 Cancer Cell Toxicity qHTS against the NCATS CANVASS Library (AID 1347352); also: series mostly up to about 38 µM
# In short: (§2)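 First, 1000 cells go into each well and rest for 4 hours. Next, an 11-point dilution range is pinned in. Plates then incubate 72 hours before CellTiter-Glo addition and luminescence reading.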
# [10] = A2780 Cisplatin Sensitive Ovarian Cancer Cell Toxicity qHTS against the NCATS CANVASS Library (AID 1347353); also: nearly all actives have a fitted effect of over 60% in size
# In short: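 Cells are plated at 750 per well and rest for 4 hours. Compounds are added across eleven concentrations, and incubated 72 hours before ATP is quantified by luminescence.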
# [11] = UWB1.289-WTBRCA1 Cancer Cell Toxicity qHTS against the NCATS CANVASS Library (AID 1347354)
# In short: as §2
# [12] = HEK-293 Cancer Cell Toxicity qHTS against the NCATS CANVASS Library (AID 1347355); also: series mostly up to about 46 µM; nearly all actives have a fitted effect of over 65% in size
# In short: as §2
# [13] = HPAF-II 24hr Apoptosis Induction qHTS against the NCATS CANVASS Library (AID 1347356)
# In short: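 Cells seeded at 500 per well, then compounds pin-transferred in an 11-point concentration series. After 24 hours at 37 degrees C, Caspase-Glo 3/7 was added and luminescence measured following 15 min at room temperature.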
# [14] = HEK293 18hr Apoptosis Induction qHTS against the NCATS CANVASS Library (AID 1347357)
# In short: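 Luminescent caspase-3/7 signal is measured in HEK293 cells exposed for 18 hours to an 11-point concentration series; doxorubicin serves as the plate control.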
# [15] = HPAF-II 12hr Apoptosis Induction qHTS against the NCATS CANVASS Library (AID 1347358)
# In short: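 Cells plated at 500 per well are dosed with compound and incubated 12 hours at 37 degrees C. Caspase-Glo 3/7 reagent is added and, after 15 min at room temperature, luminescence proportional to caspase activity is measured.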
# [16] = HEK293 24hr Apoptosis Induction qHTS against the NCATS CANVASS Library (AID 1347359)
# In short: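 HEK293 cells (500/well, DMEM + 10% FBS) were exposed to compounds in an 11-point series for 24 hours at 37 degrees C, then caspase-3/7 activity was read by Caspase-Glo DEVD luciferase luminescence after 15 min.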
# [17] = HPAF-II 18hr Apoptosis Induction qHTS against the NCATS CANVASS Library (AID 1347360)
# In short: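 Apoptosis was scored as caspase-3/7 activity in HPAF-II pancreatic cancer cells treated 18 hours with an 11-point concentration series.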
# [18] = HEK293 12hr Apoptosis Induction qHTS against the NCATS CANVASS Library (AID 1347361)
# In short: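 Apoptosis in HEK293 was scored as caspase-3/7 luminescence following 12 h treatment with a compound concentration series in qHTS format.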
# [19] = test system: NAD(P)H diaphorase (Clostridium kluyveri); assay: Diaphorse counterscreen qHTS: Assay Interference Panel against the NCATS CANVASS Library (AID 1347362)
# In short: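 Clostridium kluyveri diaphorase in PBS with 0.01% Tween-20 was preincubated 15 min at room temperature in the dark with compounds (11-point series). Resorufin fluorescence (ex 525/20, em 598/25) was read 5 min after adding resazurin/NADH.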
# [20] = biological target: Luciferin 4-monooxygenase (Photinus pyralis) (UniProt P08659); assay: Firefly luciferase counterscreen qHTS: Assay Interference Panel against the NCATS CANVASS Library (AID 1347363); also: series mostly up to about 57 µM
# Sequence of Luciferin 4-monooxygenase (Photinus pyralis) (P08659 whole entry, looked up): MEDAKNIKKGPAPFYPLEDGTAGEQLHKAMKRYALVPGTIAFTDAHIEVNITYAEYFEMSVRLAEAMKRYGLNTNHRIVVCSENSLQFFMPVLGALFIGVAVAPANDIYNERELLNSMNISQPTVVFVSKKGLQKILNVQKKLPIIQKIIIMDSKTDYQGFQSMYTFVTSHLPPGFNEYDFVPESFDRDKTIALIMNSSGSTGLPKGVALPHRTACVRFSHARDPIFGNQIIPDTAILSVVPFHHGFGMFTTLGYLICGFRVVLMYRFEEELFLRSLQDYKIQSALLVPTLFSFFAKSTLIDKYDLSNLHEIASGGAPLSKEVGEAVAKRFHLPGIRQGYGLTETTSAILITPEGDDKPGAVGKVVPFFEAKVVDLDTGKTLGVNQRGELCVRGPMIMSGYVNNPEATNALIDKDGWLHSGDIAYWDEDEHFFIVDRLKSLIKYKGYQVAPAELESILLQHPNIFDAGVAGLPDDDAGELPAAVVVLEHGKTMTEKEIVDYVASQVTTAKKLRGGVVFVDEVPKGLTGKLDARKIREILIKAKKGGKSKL
# In short: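 Purified P. pyralis luciferase was added to compounds (11-point series) preincubated 15 min at room temperature with substrate containing 0.013 mM D-luciferin and 0.013 mM ATP; luminescence was read after 5 min.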
# [21] = KB-8-5-11 Cancer Cell Toxicity qHTS against the NCATS CANVASS Library (AID 1347364); also: series mostly up to about 46 µM; nearly all actives have a fitted effect of over 75% in size
# In short: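 Terse: KB-8-5-11, 500 cells/well, 72 hr, 37C/5% CO2, 11-pt titration, CellTiter-Glo readout; confirmatory runs ± 1uM tariquidar in medium.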
# [22] = SDT Cancer Cell Toxicity qHTS against the NCATS CANVASS Library (AID 1347365);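 also: SDT canine glioma cells 500 per well in 1536 well plates; series mostly up to about 46 µM; nearly all actives have a fitted effect of over 60% in size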
# In short: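 Cytotoxicity is measured from cellular ATP: compounds in an 11-point concentration series are pinned onto SDT cells, incubated 72 hr at 37C, then CellTiterGlo is added and luminescence read.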
# [23] = KB-3-1 Cancer Cell Toxicity qHTS against the NCATS CANVASS Library (AID 1347366); also: series mostly up to about 46 µM; nearly all actives have a fitted effect of over 75% in size
# In short: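 Seed KB-3-1 cells at 500/well in DMEM with 10% FBS, add compounds, incubate 72 hr at 37C and 5% CO2, then add CellTiter-Glo and read luminescence after 10 minutes.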
compound,measurement,setting,value
C/C=C/c1cc(OC)c2c(c1)[C@@H](C)[C@H](c1ccc(O)c(OC)c1)O2,Potency,[1],55.3 µM (active)
same,Potency,[2],inactive
same,Potency,[3],inactive
same,Potency,[4],inactive
same,Potency,[5],inactive
same,Potency,[6],inactive
same,Potency,[7],inactive
same,Potency,[8],inactive
same,Potency,[9],inactive
same,Potency,[10],inactive
same,Potency,[11],inactive
same,Potency,[12],inactive
same,outcome,[13],inactive
same,Potency,[14],inactive
same,Potency,[15],inactive
same,Potency,[16],inactive
same,Potency,[17],inactive
same,Potency,[18],inactive
same,Potency,[19],inactive
same,Potency,[20],inactive
same,Potency,[21],inactive
same,Potency,[22],inactive
same,Potency,[23],inactive
